Test results as given in PubChem BioAssay (NCI).
Compounds without any hit were thinned out: in the full panel of roughly 83,000, 20% have a hit.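 Single-concentration screen, 48 h exposure, 96-well plates. Endpoint: percent growth. Below 10 = active.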 Calls of active or inactive are those of the source.

tested on: SK-OV-3 ovarian; assay: NCI-60 one-dose screen, 48 h (100 = growth as untreated, 0 = no growth, -100 = all killed); details: 10 µM
Description: Growth inhibition of the SK-OV-3 human tumor cell line is measured as a screen for anti-cancer activity. Cells are grown in 96 well plates and exposed to the test compound for 48 hours. Compounds are tested at a single concentration, which is 10^-5 M for most compounds. The reported endpoint is percent growth (GI% or GIPRCNT), where numbers from 0 - 100% represent growth inhibition, and numbers from -100% - 0 represent cell death. For example, a value of 40 represents 60% growth inhibition. A value of 0 means no net growth occurred over the course of the experiment. A value of -40 indicates 40% of cells at the beginning of the experiment died by the end of the experiment. A value of -100 means all cells are dead at the end of the experiment.
NCI-60 Human Tumor Cell Lines Screen was performed using the standard one-dose NCI protocol, which is described in more detail at https://dtp.cancer.gov/discovery_development/nci-60/default.htm.
Compounds with GIPRCNT values below 10 were considered active. Activity score was based on GIPRCNT using the following formula: […]
Score is 0 for GIPRCNT values of 100 or above, 50 for GIPRCNT values of 0, and 100 for GIPRCNT values of -100.

Structure (SMILES) | growth
Cc1cccc(CO)c1 | 107% (inactive)
Cc1cc2nc(CO)[nH]c2cc1C | 108% (inactive)
FC(F)(F)c1ccc2c(c1)N(CCCN1CCN(C3CC3)CC1)c1ccccc1S2 | 83.9% (inactive)
COc1cc2nc3cc([N+](=O)[O-])ccc3c(Cl)c2cc1OC | 106% (inactive)
CC(=O)N(C)c1ccc([N+](=O)[O-])cc1 | 106% (inactive)
Nc1ccc(CC(=O)O)c(N)c1 | 93% (inactive)
COc1cc(C2c3cc4c(cc3C3OC(=O)C2C3CO)OCO4)cc(OC)c1OC (stereo not given) | -7.31% (active)
CC1=CC(C)(C)NC(=S)N1c1ccc(S(=O)(=O)O)c2cccc(S(=O)(=O)O)c12 | 115% (inactive)
CCS(=O)(=O)c1cc(=O)[nH]c(=O)[nH]1 | 116% (inactive)
c1cc[n+](C2c3ccccc3C([n+]3ccccc3)c3ccccc32)cc1 (stereo not given) | 92.5% (inactive)
O=[N+]([O-])c1cccc(C(F)(F)F)c1 | 106% (inactive)
O=C(O)COCC(=O)O | 111% (inactive)
COc1ccc(C(=O)C(Br)C(Br)C(=O)O)cc1 (stereo not given) | 104% (inactive)
Clc1ccc(-c2n[nH]c3c2Cc2ccccc2-3)cc1Cl | 99.4% (inactive)
O=C(N/N=C/c1ccccc1O)Nc1nn[nH]n1 | 113% (inactive)
C#CCSc1nnnn1-c1ccc(Br)c(C)c1 | 105% (inactive)
O=C(N/N=C\c1cc(Br)cc(Br)c1O)N/N=C/c1cc(Br)cc(Br)c1O | 79.7% (inactive)
COc1ccc(C(C)C=O)cc1 (stereo not given) | 109% (inactive)
Cc1cc(C(C)(C)C)cc(C)c1Br | 108% (inactive)
O=C1C=C(O)C(=O)C=C1O | 87.9% (inactive)

Structure (SMILES) | growth
C#C[C@H]1CCCCCC1O (stereo not given in full) | 110% (inactive)
CNc1nc(NC)c2cn[nH]c2n1 | 97.2% (inactive)
O=[N+]([O-])c1ccc(-c2noc(-c3cccs3)n2)cc1 | 95.2% (inactive)
C/C=C/CC(C)C(O)C1C(=O)NC(CC)C(=O)N(C)CC(=O)N(C)C(CC(C)C)C(=O)NC(C(C)C)C(=O)N(C)C(CC(C)C)C(=O)NC(C)C(=O)NC(C)C(=O)N(C)C(CC(C)C)C(=O)N(C)C(CC(C)C)C(=O)N(C)C(C(C)C)C(=O)N1C (stereo not given) | 40.4% (inactive)
Cc1cc(N2CCC(N3CCCC3)CC2)nc(/N=C(\N)Nc2ccc(Cl)c(Cl)c2)n1 | 88.3% (inactive)
O=c1cc(-c2ccccc2)[nH]c2c1CCCC2 | 25.8% (inactive)
Cc1ccc(C)n1-c1ccsc1C(=O)NNC(=O)C(Cl)Cl | 95.7% (inactive)
COc1ccccc1N1CCN(C(=S)Nc2ccccc2)CC1 | 99.5% (inactive)
COS(=O)(=O)c1ccc(Br)cc1 | 104% (inactive)
O=C1Cc2cc(O)ccc2O1 | 99.8% (inactive)
CC1(C(=O)O)NC(C(=O)O)Cc2c1[nH]c1ccccc21 (stereo not given) | 92.7% (inactive)
COCCCC/C(=N\OCCN)c1ccc(C(F)(F)F)cc1 | 105% (inactive)
O=C(O)CCC(NC(=O)OCc1ccccc1)C(=O)O (stereo not given) | 82.4% (inactive)
CCCC(=O)Nc1ccc2c(c1)CN1C(=O)c3ccccc3C1=N2 | 110% (inactive)
C/C(=N/NC(N)=O)c1ccco1 | 84.1% (inactive)
c1csc(-c2cc(-c3cc(-c4cccs4)[nH]n3)n[nH]2)c1 | 97% (inactive)
COc1ccc(C2(O)CCCCC2)cc1 | 107% (inactive)
COC1=CC(=O)c2nc(Cl)ccc2C1=O | 89.4% (inactive)
COc1cc(/C=C/C(=O)c2ccccc2)cc(OC)c1OC | 79% (inactive)
COc1cc2c(cc1O)CC[C@@H]1C2CC[C@@]2(C)C1CC[C@@H]2O (stereo not given in full) | 24.1% (inactive)
